Assay results published in the supplement of paper PMC3334620.
The full ranking holds about 33,000 sequences; the median of “E-score (-0.5 to 0.5)” is about -0.035, and the highest 2% start at about 0.35. The sample as a whole holds a higher share of the highest values than the screen did.

Each sequence was assayed against T1, Pdr3 (UniProt P33200) (assay: PBM E-score (8-mer binding enrichment) (E-score (-0.5 to 0.5)); higher = stronger / more preferred TF binding). Details: protein concentration: 200 nM; construct: GST-full length.
T1 sequence: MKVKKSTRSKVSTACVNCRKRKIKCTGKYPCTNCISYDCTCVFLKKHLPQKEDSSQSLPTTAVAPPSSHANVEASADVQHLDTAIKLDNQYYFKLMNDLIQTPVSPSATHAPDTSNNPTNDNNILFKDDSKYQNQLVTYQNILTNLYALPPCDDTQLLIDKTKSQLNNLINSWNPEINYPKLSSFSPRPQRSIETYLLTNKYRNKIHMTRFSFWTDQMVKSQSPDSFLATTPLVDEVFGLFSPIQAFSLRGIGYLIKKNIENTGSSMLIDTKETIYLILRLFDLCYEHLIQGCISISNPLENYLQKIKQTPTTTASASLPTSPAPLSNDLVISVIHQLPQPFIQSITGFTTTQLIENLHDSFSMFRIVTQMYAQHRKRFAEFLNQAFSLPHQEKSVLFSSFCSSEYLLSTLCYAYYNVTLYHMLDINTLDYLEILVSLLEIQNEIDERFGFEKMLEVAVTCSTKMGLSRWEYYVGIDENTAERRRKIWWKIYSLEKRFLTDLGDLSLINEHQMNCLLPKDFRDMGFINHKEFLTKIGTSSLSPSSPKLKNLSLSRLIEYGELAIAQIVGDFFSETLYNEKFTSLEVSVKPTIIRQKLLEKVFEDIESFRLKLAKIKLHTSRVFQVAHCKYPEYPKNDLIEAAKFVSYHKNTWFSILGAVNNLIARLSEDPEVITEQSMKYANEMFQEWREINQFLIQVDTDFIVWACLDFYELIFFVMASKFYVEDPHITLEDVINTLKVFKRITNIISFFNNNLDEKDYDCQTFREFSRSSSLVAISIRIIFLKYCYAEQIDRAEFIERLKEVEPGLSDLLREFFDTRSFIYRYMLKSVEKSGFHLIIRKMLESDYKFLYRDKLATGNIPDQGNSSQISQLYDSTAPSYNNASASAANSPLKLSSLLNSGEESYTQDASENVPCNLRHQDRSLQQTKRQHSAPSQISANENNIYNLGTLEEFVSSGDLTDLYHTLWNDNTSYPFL
Method in brief: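 Yeast transcription factors carrying a GST tag, as full-length proteins or DNA-binding domains, were produced by PURExpress in vitro transcription/translation. About 100-200 nM protein was applied to universal all-10-mer Agilent arrays, double-stranded by primer extension on fresh or once-stripped slides. Bound protein was detected with fluorescent anti-GST, and scans were normalised with masliner. The Universal PBM Analysis Suite gave each ungapped eight-base word, pooled with its reverse complement, an E-score, a modified Wilcoxon-Mann-Whitney statistic.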

Sequence	PBM E-score
CCCACCCG	0.387
CGGGAACC	0.312
CGGAAGAC	0.393
GCCCGGAA	0.459
CCGGGATC	0.453
GTGGATAA	0.0146
CCGGAGCG	0.37
GGCTGTTA	0.0369
AAACGGAG	0.184
AACGCGGT	0.1
CCAAGCCA	-0.245
CTCATTCA	-0.0959
ACCGTTCC	0.364
AGCGGTAA	0.045
AGATTCCG	0.453
ATCGGAGC	0.275
CCACGTGA	-0.0844
ACATTCCC	0.154
CCCGGGCC	0.397
CGCTGGAC	-0.075
ATCCCGGA	0.417
CTTCGCGC	0.274
GAGCGGAA	0.415
AGTTCCTG	-0.0933
CACCGGGA	0.272

Sequence	PBM E-score
TCCCGAAA	0.206
CGTCGTAA	-0.0777
ACCTCGGA	0.357
AATCCCCG	0.296
ATACTCCA	-0.0793
ATATCCGC	0.333
CTCCCGGC	0.368
ACCGGATC	0.34
CGGAAATC	0.407
ACCGCGCC	0.128
GATCGGGA	0.171
AGATCCCG	0.4
GGTATTAC	0.225
CGGAACTC	0.452
CTAAGAAG	-0.0671
CGCTTTGC	0.0905
CGGACTCA	0.31
ATCCCGCG	0.465
AATTCCGC	0.397
CAGTCGGC	0.0494
GCGGATAA	0.342
CGCGGTCA	0.307
GATACGGA	0.357
CGAGCGGC	0.228
CCTTCCTA	-0.401

Sequence	PBM E-score
GACTAACC	-0.2
ACGGACGA	0.304
ACAAGCCC	-0.157
GCGCGGCA	0.237
GCCCCAGC	0.0198
CGCGGGAA	0.429
ACAGTAAA	-0.0539
ACACGGAT	0.302
CCGTGGAC	0.274
CGGGTTCA	0.304
CCCGCAGG	0.142
CCCACGGA	0.424
ACCATAGG	-0.229
GCAGCCAC	0.0849
CTGCGGAA	0.357
ATTGGGCA	-0.131
GTGGAACA	0.0611
CGGGCCCG	0.44
CCTCCGCA	0.00168
TACACGTA	-0.168
CGGTACCC	-0.0572
AGGAACCC	0.00054
CAATAGAG	-0.166
ACCGCGCG	0.397
CTCGGAAG	0.39

Sequence	PBM E-score
CTACCGAA	-0.0817
AGCGGCGC	0.137
ATCAAAGA	-0.143
GAGTACTC	0.0872
CGTGGACA	0.108
ATCCCGTA	0.242
GTCATCCA	-0.0723
CCCGCCGC	0.27
ACACCGGT	0.14
CGTTAAGA	-0.136
GGATCGAA	0.133
AAGATTCG	0.108
GTGGAATA	0.122
CCGTCCCG	0.371
GCTGGCAA	0.0154
CCGGTCCA	0.0798
CCGGGACG	0.365
ACCTCCTA	-0.192
CTGCGGGC	0.218
AAGTTCCG	0.445
AGCAAAAG	-0.336
ACCCTCCC	0.299
CCCTAAGA	-0.243
CGGGCCCA	0.0442
AGGCATTG	-0.0729

Sequence	PBM E-score
GCTACCAC	-0.16
GGAATGTA	0.339
ATCCCCCG	0.278
CCTACGGA	0.239
AATCCCTG	-0.0189
GCGGAGTA	0.245
AACGGCTT	0.0106
AATAGCGC	0.0976
CTGGGAAG	-0.176
TATCCGGA	0.446
ACTTTCAG	-0.184
ACGGATCA	0.366
GCGCGGAC	0.305
ATTAGCAG	-0.0762
TGAGTCCA	-0.18
TTACGAAA	-0.0461
GGACGGCC	0.188
GCTCCGCA	0.178
CGCGGTAG	0.282
CGGAAACG	0.396
AGCCCCGG	0.303
CAAGGATC	-0.0745
ATTTTCCG	0.432
ATCAGCGG	0.364
AAGATTGA	-0.131

Sequence	PBM E-score
CGGATCAA	0.356
CATTCCTC	0.0812
GGGAACAC	0.183
ACACCACT	0.108
CGTTCCAA	-0.0612
ACAAGCAT	-0.0569
CACGCGGA	0.38
ATTCCGCG	0.479
TCCTACAA	0.00772
CGACCGAG	0.124
CACCCCGG	0.236
AGCGGAAG	0.341
CACTAAGG	-0.0887
ATGCTATA	-0.21
AGAAGCAC	-0.185
CCGGGTCC	0.365
ACGGAATC	0.465
ATAAGCTC	0.042
ATGCCGGC	0.341
GCGTAGCA	0.0185
ATAAGGTG	-0.0163
ACCCGCCA	0.0368
AGAACTCC	0.0347
GCCGGGAC	0.316
CCCCGACA	0.0765

Sequence	PBM E-score
CCACGGAC	0.34
CCCCCGAA	-0.0602
AAAGAGGA	-0.131
CGCCCGCG	0.314
GAACGCAA	0.133
AGCGGATA	0.3
CACCGCGA	0.032
CGCCGGCC	0.32
ACGGAACG	0.48
CCTTTTAG	-0.291
ATTGGCGA	-0.2
GCAGACAA	0.0426
GCGACGCA	-0.126
TTCGGCAA	-0.0284
AGGGGAAA	-0.0896
ATGGTCCC	-0.0703
ATATAAGG	0.167
CGCACAAA	0.0204
GGGAATAC	0.162
CCTGGTCA	-0.169
GACCGGCA	0.0622
GTGCCGGA	0.369
TCCACGAA	-0.0449
GACGGAAC	0.475
GCTCTGAA	-0.126

Sequence	PBM E-score
GGGGAACA	-0.00834
ACGGATAG	0.216
CACCCGCG	0.42
TCACGGGA	0.203
TGACGAAA	-0.112
GATTCCCA	0.0551
GCCTGCCC	-0.0411
CGGGGAAC	0.258
CGTGGAAA	0.243
CAATTCTC	-0.138
AAGTTCAG	-0.098
GGCGAGCA	0.0206
CTGGTTCC	0.264
AAGCGGTC	0.00531
ATGTTCCA	0.0325
CTTCACCA	-0.153
CCTGAAGA	-0.0192
AGCAACCT	-0.0661
AACTCGCT	0.0814
CAGCGGAG	0.274
TTCCGAAA	0.41
ATGTCGTA	-0.238
CGCTCCAA	-0.0785
ATTTCCGG	0.456
TCGGCCAA	0.12

Sequence	PBM E-score
CCGCGGTC	0.432
CTAGAAAG	-0.189
CGGAACTA	0.473
AAGGAAGT	0.0783
CCCACCCA	0.073
CGGTCTTC	0.123
ACGGACAC	0.321
AGTCAAAA	-0.104
ACCGCGGA	0.488
GTCAGTAA	-0.145
CCGTCTAG	0.178
CTGGTCTA	-0.254
GGGAAGAA	-0.0436
CCACCCCG	0.165
GACCCGGA	0.369
GGTTCGGA	0.34
ACATCTCG	-0.111
ACGGATTA	0.217
ACCGGGGG	0.0642
ACGGGCAC	0.025
ACCCGGAT	0.31
ATTACGGG	-0.0819
ACTTCCTG	-0.121
AAATCCGG	0.39
AAAGCTTT	0.00459

Sequence	PBM E-score
AAAATGAG	-0.188
GGGAAAGA	0.0836
ATTCCGAG	0.449
TCCATCAA	0.0544
CGGGGGAA	0.276
ATGGTCCG	0.387
CTCCCCGA	0.053
TACCGATA	0.0617
GCTTGGTA	-0.168
GGGAAATA	0.0401
TCCCGTAA	0.0877
CATGGAAC	-0.0483
GTGCGGAA	0.366
ACGGATCG	0.236
CTTCCGTC	0.403
GCGGGATA	0.322
CAGCCACG	0.145
CGGGACAG	0.359
GGGAAAAC	0.0253
CATCGGAA	0.422
GTTCCAAA	-0.00321
ATGTCCGA	0.207
TACTCAGA	-0.0418
CGGAAGGC	0.369
CGCTACCG	0.141

Sequence	PBM E-score
ACATTCCT	-0.0606
AGCTCCGA	0.239
CAGGAAAA	0.0238
GTCCGTAA	0.191
TCACGAAA	0.0507
ACTCGGAC	0.305
ATGCTCAC	-0.048
GCCGGGGA	0.2
AATTTCCG	0.442
CATCCGAA	0.282
GTAAAAAC	-0.132
ACCGGAAC	0.474
TCGCTAGA	-0.125
TACCCGAA	0.198
GCGGATCC	0.409
CGGGGTTA	0.304
CCGGTTCA	0.104
ATGCGGAA	0.416
GGCACGGA	0.314
ATCTGGCA	-0.111
CCAACCGC	0.146
ACTGTAGC	-0.197
CTCCGAAG	0.311
AGCGCCCT	0.0102
ATTCACCG	0.254

Sequence	PBM E-score
ATCCCGCC	0.322
GAGGATCC	0.235
GGAACGGA	0.431
ACAACGGA	0.375
CACAGCAG	-0.234
GCTGTACC	-0.00444
CGGATATC	0.391
ATTGCGGA	0.328
CAGCATGG	-0.00655
TATCGGGA	0.228
ACGGTTAT	-0.0715
CCGCCGGA	0.415
CCAACGGC	-0.0155
CGTACCAC	-0.102
ACGCGGAA	0.407
AAACCTCA	0.109
AATTCCGA	0.423
GGCCGGGA	0.39
ACCCTCAA	-0.158
CGGGAAAC	0.309
CAGGAAAG	-0.278
GACCCGAC	0.21
ATCGGTTC	0.192
ATCTCCGC	0.292
CTCCGGCA	0.34

Sequence	PBM E-score
CGAACGAA	0.0784
CGAACTGA	0.0143
GCCTCATA	0.0142
ACGCCGCA	0.181
CTCTTTCC	0.141
ATCGGAGG	0.0523
GGGATCAC	-0.0461
CACTCCGG	0.351
CCCCTTTC	0.00738
ATCTTCCC	0.268
CTGAGGAC	-0.0292
ACCAAAAG	-0.176
CAACCGCC	0.0754
CTATCCAC	0.0063
TCGGCCGA	0.377
ACTCCCGA	0.0347
CCGTAACA	-0.0633
AGATCGGA	0.394
AAAATAAG	-0.194
AAGCCGGG	0.262
ATGGAATG	0.184
CATCCCAG	-0.106
AAGTGTGT	-0.187
GATTCCCC	0.0929
AATTCCCT	-0.207

Sequence	PBM E-score
AATTCCGT	0.449
ACAGTTCT	0.082
CCCAACTC	0.16
CTCTCGGC	0.118
ATTCCGGA	0.481
CTATCTAA	0.00128
ACATGCTG	-0.158
CCGTCGGA	0.361
CTTCGGAC	0.283
GGCGGCGA	0.243
AGGAACAC	0.168
TCCGCCGA	0.376
AAGGAATG	0.126
CGGCGGAG	0.372
AAGCGGAT	0.309
ACTTTCCG	0.417
GCAGCAAA	-0.103
AGGAAGCA	-0.16
CGGGACCG	0.373
